In PubChem BioAssay AID1159580 (chemical genetic matrix, 2015):
Hit rate of the full screen: of about 5,500 compounds, about 2,000 (36%) were called active. Not shown: some 18% with an inconclusive outcome. No stated cut-off is given here; in the data, active means normalized growth mostly below about 0.91 (no sharp cut-off); inconclusive means no clear call, values can overlap the other calls; inactive means mostly above about 0.92. Some of the results follow.

Assay: chemical genetic growth profiling, strain panel (AID 1159580);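 further: tested at 20 µM; growth read once vehicle control cultures reached saturation at 30 °C; 1 = growth at the plate median or of vehicle wells; lower values mean less growth of the strain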
Details: growth OD

Measured: normalized growth

Oc1cccc(O)c1
inactive: S. cerevisiae deletion strains, locus YJR066W, strain TOR1, active compounds read low 0.971 | S. cerevisiae deletion strains, locus YJR075W, strain HOC1, active compounds read low 1.01 | S. cerevisiae deletion strains, locus YKL009W, strain mrt4, active compounds read low 0.98 | S. cerevisiae deletion strains, locus YKL068W, active compounds read low 0.997 | S. cerevisiae deletion strains, locus YKL085W, strain MDH1 (second series), active compounds read low 0.994 | S. cerevisiae deletion strains, locus YKL085W, strain MDH1, active compounds read low 0.994 | S. cerevisiae deletion strains, locus YKL160W, strain elf1, active compounds read low 1.02 | S. cerevisiae deletion strains, locus YKL190W, strain CNB1, active compounds read low 1.01 | S. cerevisiae deletion strains, locus YKR001C, strain vps1, active compounds read low 0.98 | S. cerevisiae deletion strains, locus YKR026C, strain gcn3, active compounds read low 0.967 | S. cerevisiae deletion strains, locus YKR091W, strain srl3, active compounds read low 0.979 | S. cerevisiae deletion strains, locus YLL001W, strain dnm1, active compounds read low 0.993 | S. cerevisiae deletion strains, locus YLL026W, active compounds read low 1.01 | S. cerevisiae deletion strains, locus YLL041C, strain sdh2, active compounds read low 0.979 | S. cerevisiae deletion strains, locus YLR027C, strain aat2, active compounds read low 0.992 | S. cerevisiae deletion strains, locus YLR039C, strain RIC1, active compounds read low 1.01 | S. cerevisiae deletion strains, locus YLR058C, strain SHM2, active compounds read low 1.01 | S. cerevisiae deletion strains, locus YLR102C, strain apc9, active compounds read low 0.993 | S. cerevisiae deletion strains, locus YLR113W, strain HOG1, active compounds read low 1.01 | S. cerevisiae deletion strains, locus YLR221C, strain rsa3, active compounds read low 0.962 | S. cerevisiae deletion strains, locus YLR258W, strain gsy2, active compounds read low 0.956 | S. cerevisiae deletion strains, locus YLR262C, strain YPT6 (second series), active compounds read low 1 | S. cerevisiae deletion strains, locus YLR262C, strain YPT6, active compounds read low 1.02 | S. cerevisiae deletion strains, locus YLR268W, strain sec22, active compounds read low 0.974 | S. cerevisiae deletion strains, locus YLR320W, strain mms22, active compounds read low 0.944 | S. cerevisiae deletion strains, locus YLR330W, strain CHS5, active compounds read low 1.01 | S. cerevisiae deletion strains, locus YLR342W, strain FKS1 (second series), active compounds read low 0.995 | S. cerevisiae deletion strains, locus YLR342W, strain FKS1, active compounds read low 1 | S. cerevisiae deletion strains, locus YLR357W, strain rsc2, active compounds read low 0.977 | S. cerevisiae deletion strains, locus YLR370C, strain arc18, active compounds read low 0.992 | S. cerevisiae deletion strains, locus YLR371W, strain rom2, active compounds read low 0.992 | S. cerevisiae deletion strains, locus YLR384C, strain iki3, active compounds read low 0.997 | S. cerevisiae deletion strains, locus YLR418C, strain cdc73, active compounds read low 0.961 | S. cerevisiae deletion strains, locus YML016C, strain PPZ1, active compounds read low 1 | S. cerevisiae deletion strains, locus YML032C, strain rad52, active compounds read low 0.983 | S. cerevisiae deletion strains, locus YML120C, strain ndi1, active compounds read low 0.986 | S. cerevisiae deletion strains, locus YML124C, strain tub3, active compounds read low 0.991 | S. cerevisiae deletion strains, locus YMR058W, strain fet3, active compounds read low 0.972 | S. cerevisiae deletion strains, locus YMR078C, strain ctf18, active compounds read low 0.989 | S. cerevisiae deletion strains, locus YMR125W, strain sto1, active compounds read low 0.932 | S. cerevisiae deletion strains, locus YMR129W, active compounds read low 0.974 | S. cerevisiae deletion strains, locus YMR205C, strain PFK2, active compounds read low 0.991 | S. cerevisiae deletion strains, locus YMR223W, strain ubp8, active compounds read low 0.991 | S. cerevisiae deletion strains, locus YMR231W, strain pep5, active compounds read low 0.985 | S. cerevisiae deletion strains, locus YMR263W, strain SAP30, active compounds read low 1.01 | S. cerevisiae deletion strains, locus YMR307W, strain GAS1, active compounds read low 0.989 | S. cerevisiae deletion strains, locus YNL067W, strain RPL9B, active compounds read low 1.02 | S. cerevisiae deletion strains, locus YNL071W, strain lat1, active compounds read low 0.969 | S. cerevisiae deletion strains, locus YNL183C, strain NPR1, active compounds read low 0.951 | S. cerevisiae deletion strains, locus YNL209W, strain ssb2, active compounds read low 0.973 | S. cerevisiae deletion strains, locus YNL233W, strain BNI4, active compounds read low 1.01 | S. cerevisiae deletion strains, locus YNL248C, strain rpa49, active compounds read low 0.957 | S. cerevisiae deletion strains, locus YNL250W, strain rad50, active compounds read low 0.985 | S. cerevisiae deletion strains, locus YNL271C, strain bni1, active compounds read low 0.991 | S. cerevisiae deletion strains, locus YNL298W, strain CLA4, active compounds read low 0.978 | S. cerevisiae deletion strains, locus YNL307C, strain MCK1, active compounds read low 0.988 | S. cerevisiae deletion strains, locus YNL322C, strain KRE1 (second series), active compounds read low 0.967 | S. cerevisiae deletion strains, locus YNR049C, strain mso1, active compounds read low 0.971 | S. cerevisiae deletion strains, locus YNR052C, strain pop2, active compounds read low 0.99 | S. cerevisiae deletion strains, locus YOL006C, strain TOP1, active compounds read low 1.03 | S. cerevisiae deletion strains, locus YOL012C, strain htz1 0.68 | S. cerevisiae deletion strains, locus YOL147C, strain pex11, active compounds read low 0.995 | S. cerevisiae deletion strains, locus YOR001W, strain rrp6, active compounds read low 1.01 | S. cerevisiae deletion strains, locus YOR061W, strain CKA2, active compounds read low 1.01 | S. cerevisiae deletion strains, locus YOR069W, strain VPS5, active compounds read low 1 | S. cerevisiae deletion strains, locus YOR070C, strain gyp1, active compounds read low 0.979 | S. cerevisiae deletion strains, locus YOR080W, strain dia2, active compounds read low 0.987 | S. cerevisiae deletion strains, locus YOR083W, strain WHI5, active compounds read low 0.986 | S. cerevisiae deletion strains, locus YOR106W, strain vam3, active compounds read low 0.983 | S. cerevisiae deletion strains, locus YOR136W, strain idh2, active compounds read low 0.988 | S. cerevisiae deletion strains, locus YOR144C, strain elg1, active compounds read low 0.98 | S. cerevisiae deletion strains, locus YOR184W, strain ser1, active compounds read low 0.977 | S. cerevisiae deletion strains, locus YOR231W, strain MKK1, active compounds read low 1.02 | S. cerevisiae deletion strains, locus YOR265W, strain rbl2, active compounds read low 0.987 | S. cerevisiae deletion strains, locus YOR270C, strain vph1, active compounds read low 0.969 | S. cerevisiae deletion strains, locus YOR290C, strain snf2, active compounds read low 0.922 | S. cerevisiae deletion strains, locus YOR316C, strain cot1, active compounds read low 0.995 | S. cerevisiae deletion strains, locus YPL051W, strain arl3, active compounds read low 1 | S. cerevisiae deletion strains, locus YPL055C, strain LGE1, active compounds read low 1.03 | S. cerevisiae deletion strains, locus YPL078C, strain atp4, active compounds read low 1 | S. cerevisiae deletion strains, locus YPL106C, strain sse1, active compounds read low 0.926 | S. cerevisiae deletion strains, locus YPL240C, strain hsp82, active compounds read low 0.995 | S. cerevisiae deletion strains, locus YPL241C, strain CIN2, active compounds read low 1.01 | S. cerevisiae deletion strains, locus YPL256C, strain CLN2, active compounds read low 1.06 | S. cerevisiae deletion strains, locus YPR119W, strain clb2, active compounds read low 0.959 | S. cerevisiae deletion strains, locus YPR141C, strain kar3, active compounds read low 0.988 | S. cerevisiae deletion strains, locus YPR163C, strain tif3, active compounds read low 0.993 | S. cerevisiae deletion strains, locus YPR167C, strain met16, active compounds read low 0.995 | S. cerevisiae deletion strains, strain wtn01, active compounds read low 0.979 | S. cerevisiae strains, strain wild type, active compounds read low 1
